Records with an inconclusive call do not appear. The source made the active and inactive calls. Rule for the calls: active = hit-call score of the fitted dose curve at least 0.9, where 1 is the maximum; inconclusive = response in the unintended direction; inactive = score below 0.9.
target: Bile acid receptor (Homo sapiens) (UniProt Q96RI1); experiment: ATG_FXR_TRANS: Attagene TRANS-FACTORIAL HepG2 Assay for Farnesoid X Receptor (FXR) (AID 2282979); conditions: HepG2 Attagene TRANS FXR-GAL4 reporter transcription;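 note: hits raise reporter mRNA above DMSO so AC50 marks FXR activation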
Sequence (Q96RI1 whole entry, looked up, the tested form may be a part): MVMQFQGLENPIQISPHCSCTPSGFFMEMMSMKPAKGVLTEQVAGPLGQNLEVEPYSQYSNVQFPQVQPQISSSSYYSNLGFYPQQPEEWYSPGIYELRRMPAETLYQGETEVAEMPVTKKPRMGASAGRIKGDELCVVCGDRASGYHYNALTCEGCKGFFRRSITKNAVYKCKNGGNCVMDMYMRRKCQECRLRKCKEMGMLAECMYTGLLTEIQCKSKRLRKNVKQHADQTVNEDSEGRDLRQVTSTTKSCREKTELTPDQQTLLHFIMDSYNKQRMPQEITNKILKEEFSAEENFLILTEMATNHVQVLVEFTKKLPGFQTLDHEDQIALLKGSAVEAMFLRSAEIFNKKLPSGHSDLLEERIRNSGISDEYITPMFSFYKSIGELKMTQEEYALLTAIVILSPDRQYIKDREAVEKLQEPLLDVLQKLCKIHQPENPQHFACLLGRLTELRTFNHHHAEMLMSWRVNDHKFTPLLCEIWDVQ
Protocol: ATG_TRANS is a cell-based, multiplexed-readout assay that uses HepG2, a human liver cell line, with measurements taken at 24 hours after chemical dosing in a 24-well plate.ATG_FXR_TRANS is one of 30 assay component(s) measured or calculated from the ATG_TRANS assay. It is designed to make measurements of mRNA induction, a form of inducible reporter, as detected with fluorescence intensity signals by Reverse transcription polymerase chain reaction (RT-PCR) and Capillary electrophoresis technology.Data from the assay component ATG_FXR_TRANS was analyzed into 1 assay endpoint. This assay endpoint, ATG_FXR_TRANS, was analyzed in the positive analysis fitting direction relative to DMSO as the negative control and baseline of activity. Using a type of inducible reporter, measures of mRNA for gain-of-signal activity can be used to understand the reporter gene at the transcription factor-level as they relate to the gene NR1H4. Furthermore, this assay endpoint can be referred to as a primary readout, because this assay has produced multiple assay endpoints where this one serves a reporter gene function. To generalize the intended target to other relatable targets, this assay endpoint is annotated to the nuclear receptor intended target family, where the subfamily is non-steroidal.
Human liver HepG2 cells are transiently transfected with multiple reporter transcription units (MRTUs) in 6-well plates using FuGene 6 reagent (Roche; 3 ml FuGene/1 mg DNA). The MRTU constructs are regulated by a cis-regulating element (promoter). […] A major difference between the CIS and TRANS system is that in CIS activities of endogenous TFs are measured, whereas the TRANS assay evaluates changes in activities of exogenous, chimeric NR-Gal4 proteins. […] At the end of 24 hour incubation, total RNA was isolated using TriZol reagent (Invitrogen). The isolated RNA is then reverse-transcribed using oligo(dT) primer and Mo-MLV reverse transcriptase (Invitrogen) with DNAse I (Ambion) treatment for 30 min. The one-tenth of the produced cDNA was amplified by PCR using Taq DNA polymerase (Invitrogen) and two reporter sequence-specific primers. The PCR products were fluorescently labeled by primer extension with 6-arboxyfluorescein (6-FAM) 5'-labeled reporter sequence-specific primer (2 min at 95 C, 20 s at 68 C and 10 min at 72 C) and these products were digested with 5U of HpaI (New England Biolabs) for 2h at 37 C. The fragments were purified using Qiaquick PCR columns (Qiagen), analyzed on an ABI 3130xL genetic analyzer (Applied Biosystems) with peak positions identified by using a set of X-rhodamine (ROX)-labeled MapMarker1000 molecular weight standards (BioVentures). The raw capillary electrophoresis data was processed using Attagraph software (Attagene).

Row | SMILES | outcome | AC50
1 | C[N+](C)(C)Cc1ccccc1 | inactive | –
2 | O=NN1CCCCCCC1 | inactive | –
3 | O=[N+]([O-])c1ccc(Nc2ccccc2)cc1 | inactive | –
4 | CCOCn1c(-c2ccc(Cl)cc2)c(C#N)c(Br)c1C(F)(F)F | inactive | –
5 | O=C(Nc1ccc(Br)cc1)c1cc(Br)cc(Br)c1O | inactive | –
6 | C=CC(=O)OCC(COC(=O)C=C)(COC(=O)C=C)COC(=O)C=C | inactive | –
7 | CC(C=O)Cc1ccc2c(c1)OCO2 (stereo not given) | inactive | –
8 | C=CC(Cl)CCl (stereo not given) | inactive | –
9 | CC(C)=CC1C(C(=O)OCc2cccc(Oc3ccccc3)c2)C1(C)C (stereo not given) | inactive | –
10 | O=S(=O)(C(Cl)(Cl)Cl)C(Cl)(Cl)Cl | inactive | –
11 | Cc1cc(SCc2sc(-c3ccc(C(F)(F)F)c(F)c3)nc2C)ccc1OCC(=O)O | – | 27.1 µM (active)
12 | O=NN1CCCCCC1 | inactive | –
13 | Cc1ccccc1OP(=O)(Oc1ccccc1)Oc1ccccc1 | inactive | –
14 | C=CC(=O)[O][Sn]([CH2]CCC)([CH2]CCC)[CH2]CCC | inactive | –
15 | C=CC(F)(C(F)(F)F)C(F)(F)C(F)(F)F (stereo not given) | inactive | –
16 | Cc1cc(C(F)(C(F)(F)F)C(F)(F)F)ccc1NC(=O)c1cccc(I)c1C(=O)NC(C)(C)CS(C)(=O)=O | inactive | –
17 | CCC[CH2][Sn]([CH2]CCC)([CH2]CCC)[CH2]CCC | inactive | –
18 | COC(F)(C(F)(F)C(F)(F)F)C(F)(C(F)(F)F)C(F)(F)F (stereo not given) | inactive | –
19 | FC(F)OCC(F)(F)C(F)(F)F | inactive | –
20 | Cc1ccc2nc3sc(=O)sc3nc2c1 | inactive | –

Row | SMILES | outcome | AC50
21 | ClCCCCl | inactive | –
22 | CCCCC(CC)C(=O)Cl (stereo not given) | inactive | –
23 | CN(CCCC(O)c1cccnc1)N=O (stereo not given) | inactive | –
24 | CN(C)[C@@H]1C(=O)C(C(N)=O)=C(O)[C@@]2(O)C(=O)C3=C(O)c4c(O)ccc(Cl)c4[C@@](C)(O)[C@H]3C[C@@H]12 | inactive | –
25 | O=c1[nH]c2ccccc2n1C1CCN(CCCC(c2ccc(F)cc2)c2ccc(F)cc2)CC1 | inactive | –
26 | CCOP(=S)(OCC)O/N=C(\C#N)c1ccccc1 | inactive | –
27 | O=C(NC(=O)c1c(F)cccc1F)Nc1ccc(Cl)cc1 | inactive | –
28 | OC(Cc1ccccc1Cl)(Cn1cncn1)C1(Cl)CC1 (stereo not given) | inactive | –
29 | C=CCOC(F)(C(F)(F)F)C(F)(F)F | inactive | –
30 | OC(Cc1ccccc1Cl)(Cn1[nH]cnc1=S)C1(Cl)CC1 (stereo not given) | inactive | –
31 | CCOC(=O)Cc1ccccc1 | inactive | –
32 | CCOC(=O)C(SP(=S)(OC)OC)c1ccccc1 (stereo not given) | – | 30.7 µM (active)
33 | CC(C)(C)c1cc([N+](=O)[O-])cc(C(C)(C)C)c1O | inactive | –
34 | c1csc(-c2ccc(-c3cccs3)s2)c1 | inactive | –
35 | CCC[CH2][Sn]([Cl])([Cl])[CH2]CCC | inactive | –
36 | CCOP(=S)(OCC)OP(=S)(OCC)OCC | inactive | –
37 | COC(=O)c1cc(Oc2ccc(Cl)cc2Cl)ccc1[N+](=O)[O-] | inactive | –
38 | Cc1cccc(C)c1NC(=O)CN1CCCC1=O | inactive | –
39 | C1CCC(C2CCCCC2)CC1 | inactive | –
40 | C[C@@H]1O[C@@H](O[C@H]2C[C@@H](O)[C@]3(CO)[C@H]4[C@H](O)C[C@]5(C)[C@@H](C6=CC(=O)OC6)CC[C@]5(O)[C@@H]4CC[C@]3(O)C2)[C@H](O)[C@H](O)[C@H]1O | inactive | –
